# From PubChem BioAssay (Tox21)
# Results filed as inconclusive are left out. Unmarked numbers belong to inactive results. Activity calls are given as the source filed them. Calls come from the whole dose curve.
# Assay: qHTS assay to identify small molecule agonists of the hypoxia (HIF-1) signaling pathway - cell viability counter screen (AID 1224844); note: nearly all actives have a fitted effect of over 50% in size
# Conditions: HRE-bla ME-180 viability, CellTiter-Glo luminescence, 17 h; series mostly up to 76.8 µM
# Description: National Center for Advancing Translational Sciences [NCATS]
# NIH Chemical Genomics Center [NCGC]
# U.S. Environmental Protection Agency [EPA]
# National Institutes of Environmental Health Sciences [NIEHS]
# National Toxicology Program [NTP]
# U.S. Food and Drug Administration [FDA]
# Hypoxia-inducible factor-1 (HIF-1) is the major hypoxia-regulated transcription factor that controls cellular responses to low oxygen concentration. HIF-1 is composed of two subunits: hypoxia responsive HIF-1-alpha and constitutively expressed HIF-1-beta, which is also known as aryl hydrocarbon receptor nuclear translocator. During hypoxic conditions, HIF-1-alpha heterodimerizes with HIF-1-beta and translocates into the nucleus where the HIF-1 complex binds to the hypoxia-response element (HRE) and activates expression of target genes such as VEGF (vascular endothelial growth factor). The HIF-1 pathway is essential to normal growth and development, and is involved in the pathophysiology of cancer, inflammation, and ischemia.
# Using a beta-lactamase reporter-gene under control of the hypoxia response element, a cell-based assay [CellSensor(TM) HRE-bla ME-180 from Life Technologies, Carlsbad, CA] was used to measure hypoxia-induced signaling. Tox21 10K library compounds were measured for their ability to induce the reporter gene activity. The cytotoxicity of the Tox21 compound library against HRE-bla ME-180 cell line was tested in parallel by measuring cell viability using CellTiter-Glo assay (Promega, Madison, WI) in the same assay wells.
# Tox21 Assay Protocol Summary:
# HRE-bla ME-180 cells were dispensed at 2,000 cells per well in 6 uL of assay medium containing 0.5% dialyzed FBS into black wall/clear-bottom 1536-well plates using a Multidrop Combi (Thermo Scientific, Waltham, MA) dispenser. After the assay plates were incubated at 37C and 5% CO2 for 5 hrs, 23 nL of compounds dissolved in DMSO, positive controls or DMSO only was transferred to each well of the assay plate using a Pintool station (Kalypsys, San Diego, CA). The assay plates were incubated at 37C and 5% CO2 for 17 hrs. One uL of LiveBLAzerTM B/G FRET substrate (CCF4-AM) (Life Technologies) was added to each well using a Flying Reagent Dispenser (FRD, Aurora Discovery, San Diego, CA). After 2 hr incubation at room temperature, fluorescence intensity (405 nm excitation, 460 nm and 530 nm emissions) was measured using an Envision plate reader (PerkinElmer, Shelton, CT). For cytotoxicity, 4 ul/well of CellTiter-Glo reagent was added into the assay plates using an FRD. After 30 min incubation at room temperature, the luminescence intensity was measured using a ViewLux plate reader (PerkinElmer).
# % is set by controls: 0 for no effect and ±100 for the full control effect.
SMILES,outcome,"activity change, negative = cytotoxicity"
CC(C)(C)OC(=O)c1ccc(O)cc1,inactive,
CNS(=O)(=O)CCc1ccc2[nH]cc(C3CCN(C)CC3)c2c1,inactive,
CCCCCCCCCC(C)=O,inactive,
CC(=O)Nc1ccc(S(=O)(=O)Nc2ccc([N+](=O)[O-])cc2)cc1,inactive,
Cc1ccccc1N=O,inactive,
C=C(C)C(=O)OCCNC(C)(C)C,inactive,
O=C(CCN1CCN(CCO)CC1)N1c2ccccc2Sc2ccc(C(F)(F)F)cc21,inactive,
Nc1ccc(S(=O)(=O)Nc2ccc(Cl)nn2)cc1,inactive,
COc1cc2c(cc1OC)C(=O)CC2,inactive,
CCCCCCN,inactive,
BrCCCCCBr,inactive,
CC(N)C(=O)OC(C)(C)Cc1ccc(Cl)cc1 (stereo not given),inactive,
CCCCNC1CC(C)(C)NC(C)(C)C1,inactive,
BrCc1cccc(Oc2ccccc2)c1,inactive,
CCC(C)NC(N)=O (stereo not given),inactive,
O=C1c2ccccc2C(=O)N1CCl,inactive,
NS(=O)(=O)c1ccc(NC(=O)CCC(=O)O)cc1,inactive,
CC1COc2ccccc2N1 (stereo not given),inactive,
CCCC/C=C\CCCCCCCCCC=O,inactive,
CCn1ccc(NS(=O)(=O)c2ccc(N)cc2)nc1=O,inactive,

SMILES,outcome,"activity change, negative = cytotoxicity"
CC(C)C(=O)OCc1cccc(OC(=O)[C@@H]2N3C(=O)[C@@H](NC(=O)Cc4ccccc4)[C@H]3SC2(C)C)c1,inactive,
C[Si](C)=O,,3.37% [at 6.97 µM]
CC(=O)NCCCCCC(=O)O,inactive,
C=CC(OCC)OCC,inactive,
CC(=O)N[C@@H](CCC(=O)O)C(=O)O,inactive,
CC(CN)CC(C)(C)CCN (stereo not given),inactive,
CCNC(=O)C1CC(C)CCC1C(C)C (stereo not given),inactive,
CCC(C)(CCC(C)C)C(=O)O (stereo not given),inactive,
N[C@@H](CCC(=O)N[C@@H](CS)C(=O)NCC(=O)O)C(=O)O,,2.76% [at 15.8 µM]
CC1=C(C(=O)O)N2C(=O)[C@@H](NC(=O)[C@H](N)c3ccc(O)cc3)[C@H]2SC1,inactive,
CCCCCCCCSCC,inactive,
Cc1cccc(OCC(O)CNC(C)(C)C)c1C (stereo not given),inactive,
C=COCCOCCOCCOC=C,inactive,
CCCCOC(=O)c1ccccc1,inactive,
CC(C)CCCC(C)(C)O,inactive,
N[C@@H](COP(=O)(O)O)C(=O)O,,-1.64% [at 15.8 µM]
COc1cc(NS(=O)(=O)c2ccc(N)cc2)nc(OC)n1,inactive,
COCCOCCOCCOCCOCCO,inactive,
O=C(/N=N/C(=O)OCc1ccccc1)OCc1ccccc1,inactive,
CCCCC(CC)COCCO (stereo not given),inactive,
